IMPase inh: IMPase inhibition in cells; P97697; CHO-M1 cells, IP1 accumulation, HTRF TR-FRET ratio; inhibition (IP1 accumulation), % at 46.1 µM; 120,000 tested, under 10 active; AID 901; active = well fitted curve in the direction sought with a large enough effect in the signal ratio, not every such curve was filed as active; inconclusive = small, poorly fitted or top-dose-only effect, or a change in a side signal; inactive = no such curve, though single readings can be large or run the other way; the % refers to the signal ratio;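 also: cells stimulated with carbachol in lithium chloride buffer; higher means more IMPase inhibition seen as more IP1 and lower FRET ratio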
Target sequence (P97697 whole entry, looked up): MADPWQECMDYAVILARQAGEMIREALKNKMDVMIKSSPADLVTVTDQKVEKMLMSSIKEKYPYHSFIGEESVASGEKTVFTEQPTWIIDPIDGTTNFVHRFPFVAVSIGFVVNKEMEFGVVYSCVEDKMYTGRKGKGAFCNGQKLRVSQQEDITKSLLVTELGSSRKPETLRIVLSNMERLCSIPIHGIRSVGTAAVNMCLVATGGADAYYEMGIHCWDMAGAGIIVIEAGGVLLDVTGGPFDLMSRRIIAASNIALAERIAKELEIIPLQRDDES
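Elevated IP1 in lysates lowers TR-FRET signal (665/620 ratio and 620 channel reported). Cells were CHO-M1, given carbachol (50 uM as added) plus 50mM LiCl, pH 7.4, 30 min, 37C; compounds titrated up to 46 uM; AC50 by Hill equation.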
ALDH1A1 block: inhibitors of human aldehyde dehydrogenase 1A1; Purified ALDH1A1, NADH fluorescence, propionaldehyde substrate; Potency, µM (series often up to 75.3 µM), hits mostly inhibitors; 220,000 tested, 7.3% active; AID 1030; P00352
PNC inhibitor: blocks assembly of the perinucleolar compartment. 140,000 tested, 3.1% active. activity change (PNC), negative = inhibition, % at 10 µM. PC3M PTB-GFP, PNC prevalence imaging, 16 h; stronger effect = lower value;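 active = readout at or below -70, meaning at least 70% loss of cells showing the perinucleolar compartment, a nuclear body marking cancer cells; inconclusive = readout between -30 and a set limit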
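Compounds are pinned in duplicate onto adhered PC3M cells stably expressing GFP-tagged PTB and incubated 16 h at 37 C. Cells are then fixed, nuclei stained with Hoechst, and PNC-positive cells counted.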
HPGD block: HPGD (human) dehydrogenase inhibition | AID 894 | Potency, µM, actives largely listed as inhibitors | purified HPGD, NADH fluorescence kinetic, PGE2 substrate | 150,000 tested, 4.3% active
Target sequence (P15428 whole entry, looked up): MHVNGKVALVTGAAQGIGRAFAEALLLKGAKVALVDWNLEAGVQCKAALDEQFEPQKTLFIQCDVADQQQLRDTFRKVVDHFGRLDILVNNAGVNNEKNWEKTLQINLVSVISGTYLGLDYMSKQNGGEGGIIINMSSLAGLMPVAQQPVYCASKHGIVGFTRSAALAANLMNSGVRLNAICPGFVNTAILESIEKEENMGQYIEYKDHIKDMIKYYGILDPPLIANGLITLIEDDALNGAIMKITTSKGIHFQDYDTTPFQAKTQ
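20 nM HPGD preincubated 15 min at room temperature with compound in 50 mM Tris-HCl pH 8, 0.01% Tween 20. Started with 1 mM NAD+ and 30 uM prostaglandin E2; NADH fluorescence (360/450 nm) read 5 times over 30-s intervals, last minus first.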
LMNA splice mod: modulators of lamin A splicing; HeLa LMNA splicing GFP/RFP minigene ratio, 48 h; AID 1487; 200,000 tested, 0.01% active; Potency, µM (doses to about 46.1 µM), usual class: inhibitors; active = well fitted inhibition curve with a large enough effect in the signal ratio, with a control signal flat, not every such curve was filed as active; inconclusive = small, poorly fitted or top-dose-only effect, or effect the other way, or a change in a side signal; the % refers to the signal ratio
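S3 HeLa stable clones carrying a lamin A-EGFP splicing minigene plus DsRed2 were seeded at 600 cells/well in Opti-MEM with 2% FBS, pin-dosed and incubated 48 h at 37°C. Acumen cytometry (488 nm) gave the GFP/RFP total-intensity ratio.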
KinaseGlo FLuc: counter-screen: inhibitors of Kinase-Glo firefly luciferase | Q27757 | Kinase-Glo luciferase, ATP luminescence, 8 min | Potency, µM (titrated, usually from 38.3 µM), most hits filed as inhibitors | 200,000 tested, 0.28% active | AID 1379; active = well fitted inhibition curve with a large enough effect; inconclusive = small, poorly fitted or top-dose-only effect; also: nearly all actives have a fitted effect of over 60% in size
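Compound is pinned into ATP-containing buffer (10 uM ATP, imidazole pH 7.2, 7 mM MgCl2). Kinase-Glo luciferase reagent is then added. Light output is recorded following an 8-min room-temperature incubation.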
Hits are given with their value; . = inactive; ? = inconclusive; / = not tested or not shown; ! = repeats disagree; [ ] = another dose, or the depositor's remark. The list is not random: actives were taken first. Their share in the collection is about 10%. Unless noted, calls follow the shape of the dose curve; as a rule, active = well fitted inhibition curve with a large enough effect (not every such curve was filed as active); inconclusive = small, poorly fitted or top-dose-only effect, or another doubt; inactive = no such curve, though single readings can be large or run the other way.

SMILES	IMPase inh	ALDH1A1 block	PNC inhibitor	HPGD block	LMNA splice mod	KinaseGlo FLuc
O=C(NCCSc1c(-c2ccccc2)[nH]c2ccccc12)c1cc2ccccc2oc1=O	/	.	-86	.	.	.
O=S(=O)(Nc1ccc(N2CCCCC2)cc1)c1cccs1	?	.	.	25µM	?	.
COc1ccc(C(=O)CSc2nnc(-c3ccc(S(=O)(=O)N4CCOCC4)cc3)o2)cc1	?	0.5µM	.	.	.	.
COc1ccc(OCc2ccc(-c3nc(C#N)c(NCc4ccc(F)cc4)o3)o2)cc1	/	/	/	/	.	/
CCC(=O)c1ccc(OCC(O)Cn2c(C)nc3ccccc32)cc1 (centres undefined)	.	.	-121	.	?	.
COc1ccc(-c2c(-c3ccc(OCC(=O)NN)cc3O)n[nH]c2C(F)(F)F)cc1	/	12.6µM	?	.	.	.
Cc1ccc(S(=O)(=O)Nc2cccc3cccnc23)cc1	.	?	?	.	?	.
CCNC(=S)Nc1ccc(Cc2ccncc2)cc1	/	?	/	/	/	.
Cc1ccc2cc3cc(C(=O)N4CCCCC4C)oc3nc2c1 (centres undefined)	.	?	.	15.8µM	.	.
O=C(C[n+]1ccc(C(=O)NCc2ccccc2)cc1)c1ccc2c(c1)OCCO2	/	3.5µM	/	/	/	.
O=C(NCCCO)/C(=C\c1cn(-c2ccccc2)nc1-c1cccnc1)NC(=O)c1ccccc1	/	1.78µM	.	.	.	.
CCOC(=O)N1CCN(C(=O)c2ccc(CS(=O)(=O)c3ccccc3OC)o2)CC1	.	.	.	.	.	.
COC(=O)c1sc(N2C(=O)c3oc4ccccc4c(=O)c3C2c2ccc(O)cc2)nc1C (centres undefined)	.	/	/	/	/	/
COc1cccc(NC(=O)CSc2nnc(NC(=O)NC3CCCCC3)s2)c1	/	/	/	/	.	/
Cc1ccc(C(=O)c2ccccc2C(=O)O)cc1C	/	.	/	/	/	.
S=C(Nc1ccccc1)Nc1ccccc1C#Cc1ccccc1	/	18µM	/	?	/	.
O=S(=O)(Cc1ccccc1)c1cnc2ccccc2n1	.	?	.	25µM	?	.
CC1CC2(CCCCC2)N2C(=O)C(=O)c3cccc1c32 (centres undefined)	.	0.045µM	.	.	.	.
N#CNC(N)=Nc1ccc(Cl)cc1	/	?	/	.	/	.[7.66 µM]
C=CCNC(=S)NNc1nc2c(c(=O)[nH]1)C1(CCCC1)Cc1ccccc1-2	.	3.5µM	.	?	.	.
O=C(NC1CC1)C1=C[C@H](c2ccc3c(c2)OCO3)C[C@H](OCc2ccc(CO)cc2)O1	/	.	/	/	/	/
O=C(CSc1ccc(F)cc1)Nc1ccc(Br)cc1	/	20µM	/	/	.	.
CS(=O)(=O)N1CCN(c2ccc(NC(=S)NC(=O)c3ccc4c(c3)OCO4)cc2)CC1	/	?	/	/	?	.
COc1ccc2c(c1)O[C@@H](c1cccc(C(F)(F)F)c1)[C@H](OC(=O)NCc1ccc3c(c1)OCO3)C2=O	/	.	/	.	/	.
CCCOc1ccc(NC(=O)CC2C(=O)N(C)C(=S)N2Cc2cccs2)cc1 (centres undefined)	.	?	-118.9	.	?	.
SMILES	IMPase inh	ALDH1A1 block	PNC inhibitor	HPGD block	LMNA splice mod	KinaseGlo FLuc
CCn1c2c(c(=O)n3ncc(C(=O)Nc4ccc(F)cc4Cl)c13)CN(Cc1ccc(OC)cc1)CC2	/	/	/	/	.	/
CCOc1ccccc1C(=O)N1CCC(n2nnc3cc(C(F)(F)F)ccc32)CC1	.	28µM	.	.	.	.
N#Cc1ccc(CN2CC[C@@]3(CCCN(C(=O)c4ccco4)C3)C2)cc1	/	14.1µM	/	.	/	.
Cc1ccc(C(=O)c2cc([N+](=O)[O-])ccc2N2CC(C)OC(C)C2)cc1 (centres undefined)	.	?	.	.	?	.
CC(=O)N(Cc1ccccc1)c1ccc(C(=O)O)cc1	.	.	-85.0	.	.	.
CCOc1ccc(-n2nc3ccc(NC(=O)COc4ccccc4C)cc3n2)cc1	.	/	/	/	/	/
COc1cc(SC)ccc1C(=O)N1CCN(Cc2ccccc2)CC1	/	.	/	/	.	.
CCC/C=C(\CCC)C(NC(=O)c1ccccc1)c1ccc(C(=O)OC)cc1 (centres undefined)	/	.	/	.	/	.
CC(=O)OC[C@H]1O[C@@H](O/N=C(\C)CCN2CCCCc3nc(C)c(C)cc32)[C@H](OC(C)=O)[C@@H](OC(C)=O)[C@H]1OC(C)=O	/	.[13.5 µM]	/	/	/	/

Screening data deposited in PubChem by National Center for Advancing Translational Sciences (NCATS).
